Paper PMC10726135, “HNF4α isoforms regulate the circadian balance between carbohydrate and lipid metabolism in the liver”
Over roughly 18,000 sequences, “log2 normalized intensity” has its median near 0.36; the highest 2% begin near 7.3. This excerpt belongs to a sample that is enriched for the highest values.

biological target: T1, HNF4alpha8 (COS-7 nuclear extract) (Homo sapiens, UniProt P41235-5 1-452); test: protein-binding microarray; COS-7 nuclear extract on double-stranded Agilent 4x180k PBM; binding buffer, salt, pH and temperature not given in the material; high values mean tight binding; settings: chain copies: 2; label: 3' end of strand 1 on the slide; dsDNA, one strand shown
T1 sequence: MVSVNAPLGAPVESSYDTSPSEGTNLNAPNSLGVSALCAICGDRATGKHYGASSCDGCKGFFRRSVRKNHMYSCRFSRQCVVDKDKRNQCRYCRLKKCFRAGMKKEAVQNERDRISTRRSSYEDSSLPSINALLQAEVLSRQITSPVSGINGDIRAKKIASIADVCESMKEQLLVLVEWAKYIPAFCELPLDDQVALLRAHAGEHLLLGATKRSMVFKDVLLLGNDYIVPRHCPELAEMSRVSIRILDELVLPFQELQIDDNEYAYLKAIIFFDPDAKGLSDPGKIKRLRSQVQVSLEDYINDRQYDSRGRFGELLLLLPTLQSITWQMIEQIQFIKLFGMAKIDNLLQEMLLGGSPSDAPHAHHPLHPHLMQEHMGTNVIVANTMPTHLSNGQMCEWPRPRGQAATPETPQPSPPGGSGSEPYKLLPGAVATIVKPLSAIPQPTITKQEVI
Summary of the method: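 The binding signal is Agilent software's gProcessedSignal after background correction and normalization. Arrays were a custom Agilent SurePrint G3 4x180k design of double-stranded ~60-nt oligonucleotides with ~44,000 test sequences in quadruplicate, probed with nuclear extracts of COS-7 cells transiently expressing a human HNF4α isoform. Scans were made at 2-µm resolution on an Agilent G2565CA scanner.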

Sequence | binding signal
TTATCTTGGTGCCTGCAGAGCCTCCCCATTGCCTAGGGAGATTAGAGTATCGGTCGA | 2.69 log2 normalized intensity
TGAGACATGAATCCATCCCACCTCACTTATGCCTAGGGAGATTAGAGTATCGGTCGA | 1.12 log2 normalized intensity
TGAGGGGACAAAGTTCGTGGAAAGTGGAAGGCCTAGGGAGATTAGAGTATCGGTCGA | 3.11 log2 normalized intensity
AGAAAACACAGAGATCTGATCAAAGGTCATGCCTAGGGAGATTAGAGTATCGGTCGA | 6.61 log2 normalized intensity
GGACTTTGGTGTCTGACAGATAAGATTTGGGCCTAGGGAGATTAGAGTATCGGTCGA | 2.62 log2 normalized intensity
TAGCTTTAGCCGGACTTTGTCCTTTGATTTGCCTAGGGAGATTAGAGTATCGGTCGA | 7.5 log2 normalized intensity
TCATTTCTGCTTGCAACCAAAGGAGTCCTGGCCTAGGGAGATTAGAGTATCGGTCGA | -0.447 log2 normalized intensity
AGTCTAACTTTGGACTTTTATGTTAAGATCGCCTAGGGAGATTAGAGTATCGGTCGA | 2.93 log2 normalized intensity
TTATCTTACATGCCTTATCTGGTTCAAAGGGCCTAGGGAGATTAGAGTATCGGTCGA | 3.33 log2 normalized intensity
TCTAGATGGGGTTGAGCAGACTAAAGGACTGCCTAGGGAGATTAGAGTATCGGTCGA | -0.482 log2 normalized intensity
AACATCATAGAGTGTACTTATGCAGACCTGGCCTAGGGAGATTAGAGTATCGGTCGA | 0.968 log2 normalized intensity
ATTCCTAAGTTCCAAAGGCCATCCACATTCGCCTAGGGAGATTAGAGTATCGGTCGA | 2.4 log2 normalized intensity
AGCCGTCTGGTAAATTTCTAACACTCCCCAGCCTAGGGAGATTAGAGTATCGGTCGA | 2.15 log2 normalized intensity
CTGATGAATAGAAAGAGGTCAATGTACTTAGCCTAGGGAGATTAGAGTATCGGTCGA | 2.94 log2 normalized intensity
TTCCTGCATTAACATCAACATGGACTTTGAGCCTAGGGAGATTAGAGTATCGGTCGA | 9.28 log2 normalized intensity
CTCATGTGGTCCTAAAATTGACCTTTGATCGCCTAGGGAGATTAGAGTATCGGTCGA | 11 log2 normalized intensity
AGCTCGCTCAGCTGGTTGCCCCTTTGACCCGCCTAGGGAGATTAGAGTATCGGTCGA | 8.48 log2 normalized intensity
CCTGCTTCCAGGCTTGTACCTTGACCTTCTGCCTAGGGAGATTAGAGTATCGGTCGA | 7.46 log2 normalized intensity
TCATGGCTCACTGCACCTTGACCTCCTGGGGCCTAGGGAGATTAGAGTATCGGTCGA | 5.78 log2 normalized intensity
GTGGGAGAGCAAGGGTCAAGGGTCATTTGTGCCTAGGGAGATTAGAGTATCGGTCGA | 7.65 log2 normalized intensity
GGACTTTGGGCTGTGTTTTGCCCCTGCAGAGCCTAGGGAGATTAGAGTATCGGTCGA | 4.12 log2 normalized intensity
TCATTGATGAGTGACCTTTGACCTCAGAGAGCCTAGGGAGATTAGAGTATCGGTCGA | 10.5 log2 normalized intensity

Sequence | binding signal
ATTACCAATGAGAAACCTCAAAGGTTAGGGGCCTAGGGAGATTAGAGTATCGGTCGA | 0.852 log2 normalized intensity
GGGGTCAAAGTCCCCTGAGCTTGAGTCCATGCCTAGGGAGATTAGAGTATCGGTCGA | 6 log2 normalized intensity
ACCCACCCACACCTCCCCTTTGTTTAACTTGCCTAGGGAGATTAGAGTATCGGTCGA | 2.79 log2 normalized intensity
ACACCTTTTCTAGCTGAGTTGACCTGTGTTGCCTAGGGAGATTAGAGTATCGGTCGA | 4.51 log2 normalized intensity
GGCGTGGACTTCGCTCCGCCGCTAGGTGGCGCCTAGGGAGATTAGAGTATCGGTCGA | 3.13 log2 normalized intensity
TGCAGTGTCCATGGTGACCATGTGATGTGAGCCTAGGGAGATTAGAGTATCGGTCGA | 1.26 log2 normalized intensity
AGTTTGCCACGGTCAGCAATGTGGACTTTGGCCTAGGGAGATTAGAGTATCGGTCGA | 6.83 log2 normalized intensity
TGCCTGCAGGAGAGAGCAAAGTCCACGCATGCCTAGGGAGATTAGAGTATCGGTCGA | 6.82 log2 normalized intensity
TCACACAAATGGATCTTTCTTCAAAAAGAGGCCTAGGGAGATTAGAGTATCGGTCGA | -0.0678 log2 normalized intensity
CCTTTGCCCTCCAAACTGAGAGATTTTTTCGCCTAGGGAGATTAGAGTATCGGTCGA | 1.05 log2 normalized intensity
GGGTATGAATTTAACCTTTGCTCTCTGAAAGCCTAGGGAGATTAGAGTATCGGTCGA | 6.63 log2 normalized intensity
TGTCCCTCCTGACCTTTGGACTTGATAGAGGCCTAGGGAGATTAGAGTATCGGTCGA | 9.7 log2 normalized intensity
GATCCACGGAGAATGTAGACCTTTACCACCGCCTAGGGAGATTAGAGTATCGGTCGA | 2.35 log2 normalized intensity
AGCGATCATGGGTGACCCGTTAAGAATGAGGCCTAGGGAGATTAGAGTATCGGTCGA | 1.24 log2 normalized intensity
ACCTCCTGGGCCCAAGTGCTCCTCCCCATCGCCTAGGGAGATTAGAGTATCGGTCGA | 3.58 log2 normalized intensity
AACTACAGTTGACCTTTGAACACCACAAGTGCCTAGGGAGATTAGAGTATCGGTCGA | 8.13 log2 normalized intensity
TCACCTACTGACCTTTCTCCCTTTTCACAGGCCTAGGGAGATTAGAGTATCGGTCGA | 3.5 log2 normalized intensity
TGTCAGGAACAACTTCGGGAATCTGACCTTGCCTAGGGAGATTAGAGTATCGGTCGA | 4.3 log2 normalized intensity
GGAGGTGACCTTTGGTTGTCCTTACTGCTAGCCTAGGGAGATTAGAGTATCGGTCGA | 4.22 log2 normalized intensity
CTCGGCATCATGCCCTTTGGCCCCCAGAGCGCCTAGGGAGATTAGAGTATCGGTCGA | 7.18 log2 normalized intensity
GGACTAAGAATTGCTCAACCTGGACCTCATGCCTAGGGAGATTAGAGTATCGGTCGA | 1.89 log2 normalized intensity
CCCCTTCTTAACATCAGAAGTTGGACTTTGGCCTAGGGAGATTAGAGTATCGGTCGA | 8.31 log2 normalized intensity

Sequence | binding signal
TCTCGGTCAAACCTTTGACCCTTTATAATCGCCTAGGGAGATTAGAGTATCGGTCGA | 6.91 log2 normalized intensity
TTCTTCTGGTTCTGCAAGGCAACTGACCTTGCCTAGGGAGATTAGAGTATCGGTCGA | 4.13 log2 normalized intensity
CCCCACTGTAGTAAGGGAGTGTGGGGTGGTGCCTAGGGAGATTAGAGTATCGGTCGA | -0.92 log2 normalized intensity
GCCCCAGCTCGCTCAGCTGGTTGCCCCTTTGCCTAGGGAGATTAGAGTATCGGTCGA | 4.47 log2 normalized intensity
ACAAAGATCATAAATGCCTCCCCCTCTTTAGCCTAGGGAGATTAGAGTATCGGTCGA | 3.85 log2 normalized intensity
CCCTGAGTAGTTCTTCTGGTTAGTTTTTCAGCCTAGGGAGATTAGAGTATCGGTCGA | 1.66 log2 normalized intensity
AAATGCTGATAATGATATGGACAATGAAATGCCTAGGGAGATTAGAGTATCGGTCGA | 0.122 log2 normalized intensity
TAACTCCTTTGTGTGAATCGACCTTTAGCAGCCTAGGGAGATTAGAGTATCGGTCGA | 6.42 log2 normalized intensity
GGGTCCTGGCAGCACCTGAAGAATTTGGACGCCTAGGGAGATTAGAGTATCGGTCGA | 1.76 log2 normalized intensity
TTCAGGCAGGAATGCTGAACAATTGATTTAGCCTAGGGAGATTAGAGTATCGGTCGA | -0.858 log2 normalized intensity
GAGTCTGTTGTCTAACATTTTTGACCTTCAGCCTAGGGAGATTAGAGTATCGGTCGA | 4.68 log2 normalized intensity
TTTATAATCCTAGCTTGGTTTTTCTGGGACGCCTAGGGAGATTAGAGTATCGGTCGA | 0.942 log2 normalized intensity
TATTGAGAAGAAACCTTTGCCCAACAGGATGCCTAGGGAGATTAGAGTATCGGTCGA | 2.13 log2 normalized intensity
GAGCAAAGGGCATGGAGGATTTAGATAACAGCCTAGGGAGATTAGAGTATCGGTCGA | 0.728 log2 normalized intensity
GTGGGAGAAAGCTTTGGACTTTGGGCTGTGGCCTAGGGAGATTAGAGTATCGGTCGA | 6.47 log2 normalized intensity
AAAGTTCTGCTGAGTATCCAAAGGTCAGTGGCCTAGGGAGATTAGAGTATCGGTCGA | 6.24 log2 normalized intensity
AGATAGCATTCCAAGAGAGCAAAGTGCTTTGCCTAGGGAGATTAGAGTATCGGTCGA | 1.21 log2 normalized intensity
GCGGCATTCCTGTCAAAATCTGATCTTTCCGCCTAGGGAGATTAGAGTATCGGTCGA | 1.47 log2 normalized intensity
CATGCTCTTGGAATGTTGAACCTTTCTTTGGCCTAGGGAGATTAGAGTATCGGTCGA | 3.19 log2 normalized intensity
AGTCCATGTGTTAAATAATAACACTCCCATGCCTAGGGAGATTAGAGTATCGGTCGA | -0.441 log2 normalized intensity
CCGCAGTGGGAGAGCAAGGGTCAAGGGTCAGCCTAGGGAGATTAGAGTATCGGTCGA | 7.52 log2 normalized intensity
TGCAGCAAAACTTTAGGACTTTGAACCTTGGCCTAGGGAGATTAGAGTATCGGTCGA | 9.2 log2 normalized intensity

Sequence | binding signal
CTACTACTTGACCTTTGAAACATATCCAGAGCCTAGGGAGATTAGAGTATCGGTCGA | 6.31 log2 normalized intensity
AATACGACCTTTGGACAGGGTGACGTCATTGCCTAGGGAGATTAGAGTATCGGTCGA | 6.84 log2 normalized intensity
ATGGCCAGCCTTTGGACTTTGAACTGCAACGCCTAGGGAGATTAGAGTATCGGTCGA | 10.1 log2 normalized intensity
CAACCTCTCCAATGCTATGCTTTTATTTAAGCCTAGGGAGATTAGAGTATCGGTCGA | -0.995 log2 normalized intensity
TTTGGAATTCCCTGCAAGGACAAAGGTCATGCCTAGGGAGATTAGAGTATCGGTCGA | 7.71 log2 normalized intensity
ACGACCTTTGGACTTGAATTATCCTTATGGGCCTAGGGAGATTAGAGTATCGGTCGA | 6.99 log2 normalized intensity
AAAACCATTGCAAATTGGATGTTGAACCTCGCCTAGGGAGATTAGAGTATCGGTCGA | 4.51 log2 normalized intensity
ACCTTTGTCCTCATTGAGCCCTCCCCTTGTGCCTAGGGAGATTAGAGTATCGGTCGA | 4.38 log2 normalized intensity
AGTTTCAACTTAACCCCAGTTTAGCAATTTGCCTAGGGAGATTAGAGTATCGGTCGA | 2.08 log2 normalized intensity
TTGCAGACCTTGGTCAAAGTGACACATTCCGCCTAGGGAGATTAGAGTATCGGTCGA | 0.772 log2 normalized intensity
CCCCATATCCAGTCAATCCCGTGGACTTTGGCCTAGGGAGATTAGAGTATCGGTCGA | 6.13 log2 normalized intensity
ACTTTGACCTTGTTTTCAATGACTACCTGTGCCTAGGGAGATTAGAGTATCGGTCGA | 2.13 log2 normalized intensity
AGACATCGACCTTTGTGGGCTTCAGACATTGCCTAGGGAGATTAGAGTATCGGTCGA | 2.32 log2 normalized intensity
GACCTTTGCCCTCTGGCCCTTAAAGGCTTTGCCTAGGGAGATTAGAGTATCGGTCGA | 7.8 log2 normalized intensity
CAGAGGACAGGTTTCCTGAGTTACAGATAAGCCTAGGGAGATTAGAGTATCGGTCGA | -0.778 log2 normalized intensity
AAGGTCAGCAAGCCTGGAGTTCTGATGTTCGCCTAGGGAGATTAGAGTATCGGTCGA | 0.91 log2 normalized intensity
GGGGCCTAGCTTGTAAAGGGTAATCTGCTTGCCTAGGGAGATTAGAGTATCGGTCGA | -0.484 log2 normalized intensity
CAGTCACAGCAGTGGACTTTGACCTTGGCAGCCTAGGGAGATTAGAGTATCGGTCGA | 9.69 log2 normalized intensity
GTGCTATCTCAGCTCACTGTAACCTTTGCCGCCTAGGGAGATTAGAGTATCGGTCGA | 4.68 log2 normalized intensity
GTGAACCTTTGTCCCGTTATGGCACCAAGAGCCTAGGGAGATTAGAGTATCGGTCGA | 1.55 log2 normalized intensity
AGGACTTTGGACCGTCTTGTGGATCCTTGGGCCTAGGGAGATTAGAGTATCGGTCGA | 5.27 log2 normalized intensity
GTGGCTACCTGTGCAGATATTTAACCTTTGGCCTAGGGAGATTAGAGTATCGGTCGA | 4.61 log2 normalized intensity
